# Reference: PubChem BioAssay
# Where “and” joins values, the source holds several entries; their conditions need not be identical. Identical values can stand only once. Records with an inconclusive call do not appear. More than one record can exist for a structure, and the calls need not agree. Calls of active or inactive are those of the source.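 How the source made its calls, unless noted: active means normalized viability below 100% at a tested concentration; inactive means the rest.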
# Tests used:
# [1] = test system: Aerobactin synthetase IucA (Klebsiella pneumoniae); test: IucA aerobactin synthetase inhibitors, biochemical, Tocris library, absorbance (AID 1345561; call rule not given here;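 further: 100% = enzyme without compound and 0% = no enzyme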); conditions: purified IucA enzyme assay, absorbance (OD) read-out; stronger effect = lower value;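 tested at 8 µM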
# [2] = growth inhibition of DIPG glioma cells, dose response, cell-based, SU-DIPG-IV, MIPE4.0, CellTiter-Glo, qHTS (AID 1347063; cut-off not given, nearly all actives have AC50 up to about 30 µM;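 further: compound exposure lasted 48 hours before the viability readout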); conditions: SU-DIPG-IV viability, CellTiter-Glo ATP luminescence
# [3] = SU-DIPG-VI glioma cell viability, MIPE4.0 library, CellTiter-Glo luminescence, qHTS (AID 1347066; cut-off not given, nearly all actives have AC50 up to about 30 µM;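 further: cells exposed to compound for 48 hours before readout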); conditions: CellTiter-Glo ATP luminescence
# [4] = JHH-DIPG-1 glioma cell viability, MIPE5.0 library, CellTiter-Glo luminescence, qHTS (AID 1347067; cut-off not given, nearly all actives have AC50 up to about 26 µM;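 further: cells exposed to compound for 48 hours before readout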); conditions: JHH-DIPG-1 glioma viability, CellTiter-Glo ATP luminescence
# [5] = sensitizers of A549 cells to miR-34 induction, primary screen, imaging, A549 dox-inducible miR-34, nuclei and caspase counts (AID 1347080;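 active means compounds whose cell count with miR-34 switched on is under 0.7 times the count with it off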); conditions: A549 miR-34 inducible, Hoechst nuclei count, 48 h
# [6] = modifiers of HSF1 nuclear foci, imaging, Selleck Cancer Library (AID 1347162; in the data active means plate-normalised HSF1 focus index below about 0.46); conditions: human cells, at 10 µM; SSMD: measured here: HSF1 foci SSMD mean; cell count: measured here: cell number; plate-normalised HSF1 focus index: stronger effect = lower value
# [7] = viability rescue of complex I mutant cybrids, primary screen, cell-based, galactose medium, ATP luminescence (AID 1645843;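 active means z-score of at least 1.8 in each of two replicates, scored against plate mean and spread of sample wells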;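 further: positive z means more ATP and so rescue of galactose-driven cybrid death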); conditions: complex I mutant cybrid cells, 72 h, stronger effect = higher value
# [8] = liver-stage malaria parasite growth inhibition, primary screen, cell-based, HepG2, luciferase luminescence, HepG2 viability (AID 624349; in the data active means parasite load remaining mostly below about 12%, no sharp cut-off; inactive means mostly above about 10%;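 further: 100% = mean of DMSO negative control wells on the same plate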); conditions: P. berghei liver stage in HepG2, luciferase luminescence, concentration not given here; parasite load remaining: stronger effect = lower value; viability: measured here: HepG2 viability without parasites
# [9] = growth inhibition of DIPG glioma cells, dose response, cell-based, SU-DIPG-XVII, MIPE5.0, CellTiter-Glo, qHTS (AID 1347060; cut-off not given, nearly all actives have AC50 up to about 26 µM;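 further: cells exposed to compound for 48 hours before viability readout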); conditions: SU-DIPG-XVII viability, CellTiter-Glo ATP luminescence
# [10] = growth inhibition of DIPG glioma cells, dose response, cell-based, SU-DIPG-XIII, MIPE5.0, CellTiter-Glo, qHTS (AID 1347064; cut-off not given, nearly all actives have AC50 up to about 23 µM;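 on AC50: cells exposed to compound for 48 hours before the viability read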); conditions: SU-DIPG-XIII viability, CellTiter-Glo ATP luminescence
# [11] = viability loss in pontine glioma line – cell-based, SU-DIPG-XXV, MIPE5.0, CellTiter-Glo, qHTS, dose response (AID 1347065; cut-off not given, nearly all actives have AC50 up to about 26 µM;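 further: cells exposed to compound for 48 hours before ATP readout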); conditions: CellTiter-Glo ATP luminescence
# [12] = survival rescue of mitochondrial mutant cells in low glucose, primary screen, MELAS cybrids, Rieske KO mouse fibroblasts, CellTiter-Glo (AID 1508586;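 active means mean z-score across replicates of 1.96 or higher in either the MELAS or the Rieske mutant cell line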;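 further: z relative to plate mean and SD of compound and empty wells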)
# [13] = SU-DIPG-XXV glioma cell viability, MIPE5.0 library, qHTS (AID 1347068; cut-off not given, nearly all actives have IC50 up to about 30 µM)
# [14] = growth inhibition of DIPG glioma cells, dose response, cell-based, SU-DIPG-XIII, MIPE4.0, CellTiter-Glo, qHTS (AID 1347061; cut-off not given, nearly all actives have AC50 up to about 37 µM;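 further: cells exposed to compound for 48 hours before readout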); conditions: SU-DIPG-XIII viability, CellTiter-Glo ATP luminescence
# [15] = growth inhibition of DIPG glioma cells, dose response, cell-based, JHH-DIPG-1, MIPE4.0, CellTiter-Glo, qHTS (AID 1347062; cut-off not given, nearly all actives have AC50 up to about 27 µM); conditions: JHH-DIPG-1 viability, CellTiter-Glo ATP luminescence
# [16] = ovarian cancer cell viability with rucaparib, profiling panel, oncology-focused library, rucaparib conditional (AID 1508598); conditions: patient-derived ovarian cancer cells, CellTiter-Glo viability, 144 h, stronger effect = lower value
# [17] = stronger effect = lower value, cell number ratio, induced over uninduced
# [18] = measured here: relative caspase fold change +Dox/-Dox
# [19] = measured here: total cells with miR-34 induction, stronger effect = lower value
# [20] = measured here: total cells without miR-34 induction
# [21] = MELAS cybrid survival, CellTiter-Glo 48 h, stronger effect = higher value
# [22] = Rieske KO mouse fibroblast survival, CellTiter-Glo 72 h
structure (smiles),measurement,setting,value
CC(C)C[C@@H](C(=O)N[C@H](C(=O)OC1CCCC1)c1ccccc1)[C@H](O)C(=O)NO,remaining activity,[1],125% (inactive)
same,AC50,[2],16.6 µM (active)
same,AC50,[3],23.5 µM (active)
same,outcome,[4],inactive
same,fold change,[5]; [17],1 (inactive)
same,fold change,[5]; [18],1.24
same,cell count,[5]; [19],7280
same,cell count,[5]; [20],7280
same,SSMD,[6],3.49
same,cell count,[6],6800
same,plate-normalised HSF1 focus index,[6],1.19 (inactive)
same,z-score,[7],0.875 (inactive)
CC(C)N(CCC(=O)c1ccc2ccccc2c1)Cc1ccccc1,parasite load remaining,[8],28.5% (inactive)
same,viability,[8],88.8%
same,remaining activity,[1],113% (inactive)
same,AC50,[9],7.42 µM (active)
same,AC50,[10],7.42 µM (active)
same,AC50,[11],6.61 µM (active)
same,AC50,[4],4.17 µM (active)
same,fold change,[5]; [17],1.13 (inactive) and 0.795 (inactive) and 0.953 (inactive)
same,fold change,[5]; [18],1 and 0.533 and 0.643
same,cell count,[5]; [19],10100 and 6810 and 7420
same,cell count,[5]; [20],8940 and 8570 and 7790
same,z-score,[12]; [21],-0.331 (inactive)
same,z-score,[12]; [22],-0.0503
same,z-score,[7],-1.29 (inactive) and -0.82 (inactive)
O=S(=O)(NCCNC/C=C/c1ccc(Br)cc1)c1cccc2cnccc12,parasite load remaining,[8],26.7% (inactive)
same,viability,[8],66.5%
same,remaining activity,[1],114% (inactive)
same,AC50,[2],16.6 µM (active)
same,AC50,[11],23.5 µM (active)
same,AC50,[4],16.6 µM (active)
same,outcome,[13],inactive
same,fold change,[5]; [17],0.909 (inactive) and 1.06 (inactive)
same,fold change,[5]; [18],1.15 and 1.08
same,cell count,[5]; [19],2930 and 6810
same,cell count,[5]; [20],3220 and 6450
same,z-score,[7],-0.61 (inactive)
CNC(=O)[C@H]1O[C@@H](n2cnc3c(NCc4cccc(I)c4)nc(Cl)nc32)[C@H](O)[C@@H]1O,remaining activity,[1],96.8% (inactive)
same,AC50,[9],18.6 µM (active)
same,AC50,[10],16.6 µM (active)
same,AC50,[4],23.5 µM (active)
same,outcome,[13],inactive
same,fold change,[5]; [17],0.954 (inactive)
same,fold change,[5]; [18],0.816
same,cell count,[5]; [19],5880
same,cell count,[5]; [20],6160
same,z-score,[7],-0.4 (inactive)
O=Nc1c(-c2c(O)[nH]c3ccccc23)[nH]c2ccccc12,parasite load remaining,[8],33.5% (inactive)
same,viability,[8],168%
same,remaining activity,[1],116% (inactive)
same,fold change,[5]; [17],1.02 (inactive) and 0.941 (inactive) and 1.27 (inactive)
same,fold change,[5]; [18],0.96 and 0.857 and 0.731
same,cell count,[5]; [19],1220 and 814 and 1460
same,cell count,[5]; [20],1200 and 866 and 1140
same,z-score,[7],-1.48 (inactive) and -0.805 (inactive)
FC(F)(F)c1ccc(/C=C/c2nc(COc3ccc(CCCCn4ccnn4)cc3)co2)cc1,remaining activity,[1],112% (inactive)
same,outcome,[14],inactive
same,outcome,[15],inactive
same,outcome,[10],inactive
same,outcome,[3],inactive
same,fold change,[5]; [17],1.08 (inactive)
same,fold change,[5]; [18],2.06
same,cell count,[5]; [19],4070
same,cell count,[5]; [20],3770
same,z-score,[7],-0.935 (inactive)
Cc1ccc(S(=O)(=O)/C=C/C#N)cc1,parasite load remaining,[8],28.8% (inactive)
same,viability,[8],155%
same,remaining activity,[1],118% (inactive)
same,fold change,[5]; [17],1.22 (inactive) and 0.866 (inactive) and 0.568 (active)
same,fold change,[5]; [18],0.97 and 2.14 and 4.02
same,cell count,[5]; [19],1120 and 1020 and 904
same,cell count,[5]; [20],923 and 1180 and 1590
same,SSMD,[6],-10.4
same,cell count,[6],6840
same,plate-normalised HSF1 focus index,[6],0.628 (inactive)
same,viability,"[16]; at 0.000305 µM, OCI-C5x cells, with rucaparib 10 µM, 100% = cells with rucaparib alone",105% (inactive)
same,viability,"[16]; at 0.000305 µM, OCI-C5x cells, without rucaparib",97.6% (active)
same,viability,"[16]; at 0.000305 µM, OCI-P5x cells, with rucaparib 20 µM, 100% = cells with rucaparib alone",97.8% (active)
same,viability,"[16]; at 0.000305 µM, OCI-P5x cells, without rucaparib",102% (inactive)
same,viability,"[16]; at 0.00122 µM, OCI-C5x cells, with rucaparib 10 µM, 100% = cells with rucaparib alone",116% (inactive)
same,viability,"[16]; at 0.00122 µM, OCI-C5x cells, without rucaparib",111% (inactive)
same,viability,"[16]; at 0.00122 µM, OCI-P5x cells, with rucaparib 20 µM, 100% = cells with rucaparib alone",98.6% (active)
same,viability,"[16]; at 0.00122 µM, OCI-P5x cells, without rucaparib",106% (inactive)
same,viability,"[16]; at 0.00488 µM, OCI-C5x cells, with rucaparib 10 µM, 100% = cells with rucaparib alone",116% (inactive)
same,viability,"[16]; at 0.00488 µM, OCI-C5x cells, without rucaparib",123% (inactive)
same,viability,"[16]; at 0.00488 µM, OCI-P5x cells, with rucaparib 20 µM, 100% = cells with rucaparib alone",94.4% (active)
same,viability,"[16]; at 0.00488 µM, OCI-P5x cells, without rucaparib",105% (inactive)
same,viability,"[16]; at 0.0195 µM, OCI-C5x cells, with rucaparib 10 µM, 100% = cells with rucaparib alone",115% (inactive)
same,viability,"[16]; at 0.0195 µM, OCI-C5x cells, without rucaparib",117% (inactive)
same,viability,"[16]; at 0.0195 µM, OCI-P5x cells, with rucaparib 20 µM, 100% = cells with rucaparib alone",95.6% (active)
same,viability,"[16]; at 0.0195 µM, OCI-P5x cells, without rucaparib",106% (inactive)
same,viability,"[16]; at 0.0781 µM, OCI-C5x cells, with rucaparib 10 µM, 100% = cells with rucaparib alone",115% (inactive)
same,viability,"[16]; at 0.0781 µM, OCI-C5x cells, without rucaparib",109% (inactive)
same,viability,"[16]; at 0.0781 µM, OCI-P5x cells, with rucaparib 20 µM, 100% = cells with rucaparib alone",86.5% (active)
same,viability,"[16]; at 0.0781 µM, OCI-P5x cells, without rucaparib",102% (inactive)
same,viability,"[16]; at 0.313 µM, OCI-C5x cells, with rucaparib 10 µM, 100% = cells with rucaparib alone",115% (inactive)
same,viability,"[16]; at 0.313 µM, OCI-C5x cells, without rucaparib",116% (inactive)
same,viability,"[16]; at 0.313 µM, OCI-P5x cells, with rucaparib 20 µM, 100% = cells with rucaparib alone",90.2% (active)
same,viability,"[16]; at 0.313 µM, OCI-P5x cells, without rucaparib",94.8% (active)
same,viability,"[16]; at 1.25 µM, OCI-C5x cells, with rucaparib 10 µM, 100% = cells with rucaparib alone",122% (inactive)
same,viability,"[16]; at 1.25 µM, OCI-C5x cells, without rucaparib",112% (inactive)
same,viability,"[16]; at 1.25 µM, OCI-P5x cells, with rucaparib 20 µM, 100% = cells with rucaparib alone",83.8% (active)
same,viability,"[16]; at 1.25 µM, OCI-P5x cells, without rucaparib",81.1% (active)
same,viability,"[16]; at 5 µM, OCI-C5x cells, with rucaparib 10 µM, 100% = cells with rucaparib alone",3.86% (active)
same,viability,"[16]; at 5 µM, OCI-C5x cells, without rucaparib",4.91% (active)
same,viability,"[16]; at 5 µM, OCI-P5x cells, with rucaparib 20 µM, 100% = cells with rucaparib alone",26.6% (active)
same,viability,"[16]; at 5 µM, OCI-P5x cells, without rucaparib",2.37% (active)
same,z-score,[7],-1.38 (inactive) and -1.04 (inactive)
Cc1cccc(C#Cc2ccccc2)n1,remaining activity,[1],102% (inactive)
same,outcome,[14],inactive
same,outcome,[15],inactive
same,outcome,[2],inactive
same,outcome,[3],inactive
same,fold change,[5]; [17],1.16 (inactive) and 0.932 (inactive) and 0.863 (inactive)
same,fold change,[5]; [18],0.95 and 0.499 and 0.79
same,cell count,[5]; [19],8900 and 6820 and 7820
same,cell count,[5]; [20],7690 and 7310 and 9060
same,z-score,[12]; [21],-0.0615 (inactive)
same,z-score,[12]; [22],0.0234
same,z-score,[7],1.15 (inactive) and 1.02 (inactive)
N#CC(=C(/N)Sc1ccccc1N)/C(C#N)=C(\N)Sc1ccccc1N,remaining activity,[1],92.9% (inactive)
same,AC50,[2],8.33 µM (active)
same,z-score,[7],-0.875 (inactive)
